# Screens deposited in PubChem BioAssay by National Center for Advancing Translational Sciences (NCATS).
# The list is not random: actives were taken first. Their share in the collection is about 8.7%.
# G9a block: qHTS Assay for Inhibitors of Histone Lysine Methyltransferase G9a; G9a H3K9 monomethylation, AlphaScreen, 2 h; Potency, µM (highest dose often 102 µM), without a hit: top-dose activity, negative = inhibition, most hits filed as inhibitors; 350,000 tested, 8.8% active; AID 504332, 2011; further: on the % scale 0 is the no-effect control and ±100 the full control effect; nearly all actives have a fitted effect of over 75% in size
# Target sequence (Q96KQ7 913-1193 limits assumed): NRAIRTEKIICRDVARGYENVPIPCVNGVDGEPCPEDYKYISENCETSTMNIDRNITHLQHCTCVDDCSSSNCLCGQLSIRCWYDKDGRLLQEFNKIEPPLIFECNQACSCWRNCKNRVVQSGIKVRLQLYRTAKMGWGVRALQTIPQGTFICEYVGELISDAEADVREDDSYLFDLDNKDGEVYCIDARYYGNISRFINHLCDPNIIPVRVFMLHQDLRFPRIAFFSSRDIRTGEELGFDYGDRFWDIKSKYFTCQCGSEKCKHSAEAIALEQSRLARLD
#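 Readings reflect AlphaScreen signal from monomethyl-H3K9 antibody detection. HMT at 20 nM; substrate b-H3K9 500 nM; cofactor SAM 20 uM; 2 h RT reaction; compounds tested as titrations in qHTS with 15 min preincubation.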
# JMJD2A Tudor: qHTS Assay for Inhibitors of JMJD2A-Tudor Domain; 390,000 tested, 4.4% active; AlphaScreen JMJD2A-Tudor / H3K4me3 peptide binding; Potency, µM (highest dose often 114 µM), inactives show at the highest dose activity change, negative = inhibition, usual class: inhibitors; AID 504339, 2011; Lysine-specific demethylase 4A (Homo sapiens), O75164; further: on the % scale 0 is the no-effect control and ±100 the full control effect; nearly all actives have a fitted effect of over 50% in size
# 12-LOX inh: Primary qHTS assay for inhibitors of human arachidonate 12S-lipoxygenase (ALOX12): Round 2 | 580,000 tested, 1.1% active | Potency, µM (highest dose often 108 µM), for the others: top-dose activity change, negative = inhibition, hits mostly inhibitors | AID 1671190, 2021 | purified 12hLO, xylenol orange hydroperoxide absorbance | Polyunsaturated fatty acid lipoxygenase ALOX12 (Homo sapiens), P18054; further: on the % scale 0 is the no-effect control and ±100 the full control effect
#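 Hydroperoxide product was detected by ferrous iron/xylenol orange as the 573 to 405 nm absorbance ratio. Arachidonic acid at 40 uM (final) was turned over for 30 min at room temperature by 150 nM human 12hLO, pH 7.0 Hepes buffer, after 15 min compound preincubation.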
# HP1b binding inh: HTS for Inhibitors of HP1-beta Chromodomain Interactions with Methylated Histone Tails; Chromobox protein homolog 1 (Homo sapiens), P83916; AlphaScreen HP1-beta / biotin-H3K9me3 peptide binding; Potency, µM (doses to about 114 µM), for the others: top-dose activity change, negative = inhibition, actives largely listed as inhibitors; 390,000 tested, 0.56% active; AID 540317, 2011; further: nearly all actives have a fitted effect of over 70% in size
# Target sequence (P83916 whole entry, looked up): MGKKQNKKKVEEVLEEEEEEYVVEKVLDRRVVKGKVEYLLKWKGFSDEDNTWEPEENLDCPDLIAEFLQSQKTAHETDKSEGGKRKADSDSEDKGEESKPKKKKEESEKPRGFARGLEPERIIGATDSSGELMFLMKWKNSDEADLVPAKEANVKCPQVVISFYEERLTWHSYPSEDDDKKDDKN
#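 AlphaScreen: HP1-beta (50 nM) preformed 30 min with biotin-H3(1-18)K9me3 peptide (50 nM) in PBS pH 7.4, 0.01% Tween-20. Compound added for 30 min at RT, then streptavidin donor/nickel chelate acceptor beads (10 ug/mL) for 30 min.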
# BAZ2B block: qHTS Assay for Inhibitors of BAZ2B | AlphaScreen BAZ2B-H3K14Ac peptide displacement | Potency, µM (top dose mostly 114 µM), for inactives: top-dose activity change, negative = inhibition, hits mostly inhibitors | 360,000 tested, 4.4% active | AID 504333, 2011; further: on the % scale 0 is the no-effect control and ±100 the full control effect; nearly all actives have a fitted effect of over 60% in size
#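 AlphaScreen luminescence quantifies BAZ2B engagement of H3K14Ac peptide; the protein and biotinylated peptide are both at 50 nM final, buffer PBS pH 7.4 with 0.01% Tween-20, all steps at room temperature.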
# Sfp PPTase inh: qHTS Assay for Inhibitors of Bacillus subtilis Sfp phosphopantetheinyl transferase (PPTase); 4'-phosphopantetheinyl transferase ffp (Bacillus subtilis), Q9F4F7; Biochemical Sfp PPTase activity, qHTS; Potency, µM, without a hit: largest response in the series, negative = inhibition, hits mostly inhibitors; 310,000 tested, 3.5% active; AID 1490, 2009;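 further: the enzyme is Sfp with the accession as filed and its product quenches rhodamine fluorescence; 0% = enzyme reaction without inhibitor and -100% = no enzyme wells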
#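 Step 1, compound plus 15 nM Sfp-PPTase, 15 min, room temperature. Step 2, add rhodamine-CoA (5 uM) and BHQ-2-YbbR (12.5 uM). Step 3, read 525/598 nm fluorescence at 0 and 30 min.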
# * = called active by the depositor; ? = inconclusive; / = no result given; [ ] = remark or other dose. The call rests on the fitted dose curve; in most records, active means well fitted curve in the direction sought with a large enough effect; inconclusive means small, poorly fitted or top-dose-only effect, or another doubt; inactive means no such curve, though single readings can be large; an effect the other way counts as inactive or inconclusive. Potency means the concentration at half of the fitted maximal effect.
SMILES,G9a block,JMJD2A Tudor,12-LOX inh,HP1b binding inh,BAZ2B block,Sfp PPTase inh
CN1CCCN(C(=O)c2ccsc2)c2ccccc21,/,/,8%,/,/,/
Cc1ccc(-c2csc3nc4c5ccccc5c(NCCCN(C)C)nn4c(=O)c23)cc1,35µM*,5%,?,-20%,13%,?
Cc1cc(C)c2ccc(Cl)cc2n1,18%[59 µM],0%,-11%,39%,4%,15%
COC(=O)c1ccc(C2/C(=C(\O)c3cccc(OC)c3)C(=O)C(=O)N2CCCn2ccnc2)cc1 (stereo unspecified),/,/,1%,/,/,/
CCOC(=O)c1ccc(NC(=S)NCCC2=CCCCC2)cc1,62%[59 µM],0%,40µM*,39%,-1%,48%
Nc1nc(C23CC4CCC(CC(C4)C2)C3)cs1,?,-24%,-15%,-1%,-9%,5%
N#Cc1c(SCC(=O)Nc2ccc(Cl)cc2Cl)sc2c(O)cc(=O)[nH]c12,?,-19%,-20%,22%,-30%,-16%
Cn1cnc([N+](=O)[O-])c1Sc1nc2ccccc2[nH]1,-3%,-9%,0%,15%,25%,?
CCN(CC)C(=O)CSc1nnc(-c2ccco2)n1Cc1ccco1,40µM*,-19%,-12%,24%,-10%,-4%
Cc1ccc(C(=O)O)cc1-c1ccc(C=O)o1,/,/,3%,/,/,/
CCCC[C@@H]1CNCCN1CCc1cc(C(F)(F)F)cc(C(F)(F)F)c1,-4%[12.7 µM],-25%,-10%,47%,-9%,/
COc1cc(/C=C/CN2CCC(CO)(CC3CCCCO3)CC2)ccc1O (stereo unspecified),56µM*,-16%,-2%,2%,-24%,13%
Cc1ccc(OCCOCCN2CCCC2)c(Br)c1,35µM*,28µM*,?,?,56µM*,-10%
CCc1nnc(NC(=O)C2CC(=O)N(C3CCCC3)C2)s1 (stereo unspecified),?,2%,-9%,13%,8%,-4%
Cc1sc(/N=C/c2ccccc2Cl)c(C#N)c1C,/,/,-34%,/,/,/
C=CCn1cccc(C(=O)Nc2ccc(OC)c(OC)c2)c1=O,-4%,-28%,-9%,-15%,-15%,21%
CCOCCCn1c(=S)[nH]c2cc(C(=O)NCCOC)ccc2c1=O,?,40µM*,-15%,43%,?,79µM*
Cc1ccc(CNC(=O)CCCn2c(=O)[nH]c3ccccc3c2=O)cc1,-7%[59 µM],-22%,?,44%,5%,8%
COc1ccc(-c2nn(-c3ccccc3)cc2/C=N/Nc2cccc(C(=O)O)c2)cc1,22µM*,?,0%,16%,-37%,7%
O=C1CCN(N=Nc2cccc(Cl)c2)N1,0.79µM*,/,/,/,?,9%
O=C(CN1CCN(C(=O)c2nn(-c3ccccc3)c(=O)c3ccccc23)CC1)N1CCOCC1,/,/,-23%,/,/,/
COc1ccc(CCN(C)C(=O)CN2C(=O)c3ccccc3S2(=O)=O)cc1OC,?,79µM*,35%,?,-2%,-1%
CCOC(=O)C1=C(CN(CCOC)Cc2ccco2)NC(=O)NC1c1ccc(OC(C)C)cc1 (stereo unspecified),/,/,6%,/,/,/
COc1cc(NC(=O)c2cccc(Cl)c2)c(OC)cc1NC(=O)CN1CCOCC1,45µM*,?,-1%,15%,?,4%
O=C(c1coc(=O)c(Br)c1)N1CCCc2ccccc21,18µM*,40µM*,7.1µM*,-34%,22µM*,79µM*
SMILES,G9a block,JMJD2A Tudor,12-LOX inh,HP1b binding inh,BAZ2B block,Sfp PPTase inh
Cc1cc(C(=O)NNC(=O)/C=C/c2ccco2)c(C)o1,22µM*,45µM*,0%,?,?,/
O=C(CCSc1ccc(Cl)cc1)c1ccco1,-3%[2.33 µM],27%,3%,66%,9%,8%
CCn1c2ccccc2c2cc(NC(=O)c3ccccc3[N+](=O)[O-])ccc21,7.9µM*,-35%,21%,3%,-38%,14%
CCOC(=O)C1CCN(S(=O)(=O)c2ccc(-c3nc4ccccc4s3)s2)CC1,35µM*,-23%,?,39%,-34%,0%
COc1ccc(NC(=O)N2CCN(Cc3ccc(C)cc3)CC2)cc1,/,/,15%,/,/,/
O=C(O)Cn1cc(C(=S)N2CCCCC2)c2ccccc21,10µM*,?,40µM*,-9%,6%,22µM*
CCN(CCCNC(=O)C1CCN(S(=O)(=O)N2CCOCC2)CC1)c1cccc(C)c1,35µM*,?,-12%,7%,-33%,18%
COc1cc2c(cc1OC)C1(Nc3c-2c(Cc2ccccc2)nn3-c2ccccc2)C(=O)Nc2ccccc21 (stereo unspecified),40µM*,?,?,-27%,50µM*,3%
COc1ccc(-c2nc3ccc(NC(C)=O)cc3c(=O)n2Cc2ccccc2)cc1COc1ccc(NC(C)=O)cc1,/,?,/,19%,/,/
Cc1ccc2[nH]c(=O)c(CN(Cc3ccccc3)Cc3nnnn3Cc3ccco3)cc2c1,/,-12%[57.1 µM],/,8%[57 µM],/,/
COC[C@@H]1CNC[C@H]1C(=O)NC1CC1,/,/,29%,/,/,/
COc1ccc(Br)cc1C1CC(=O)N2CN(C)CSC2=C1C#N (stereo unspecified),1.4µM*,?,28µM*,?,-29%,2.2µM*
COCCn1cnc2ccc(-c3ccc(F)cc3OC)nc2c1=O,/,/,-5%[176 µM],/,/,/
CCCOc1ccc(OCCN2CCCC(C)C2)cc1 (stereo unspecified),14µM*,?,?,39%,56µM*,-45%
Cc1c(CN2CC(=O)N(CC(C)C)CC(OCc3ccccc3F)C2)c(=O)n(-c2ccccc2)n1C (stereo unspecified),/,/,17%,/,/,/
